# Laboratory results: the supplement of paper PMC6555819
# System: PXR:RXRa (NR concentration 270 nM, RXRa partner concentration 90 nM)
# Experiment: PBM binding z-score (relative to random genomic background probes); higher = stronger binding; sequences stand for … in GC…GCGATTGACAGCGTAGAATGAAGG
# Method in brief: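 Regression normalization was applied to scanned fluorescence from custom Agilent 4×180K protein-binding microarrays. Before scanning, arrays were incubated 1 h with ligand-free nuclear receptor dimers, and binding was detected with antibodies against each partner (one per run). Binding z-scores use the random background probes as reference.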
row,Sequence,PBM binding z-score
1,GCTTACGAGTCAAAGGTTATAGCATGAATAGAAT,2.73
2,CCTAGTTGGTCCGGAGGTCACACACCGGATATGA,4.13
3,TAGCCTAGGTCATGCAGGCCAGTATAGTGTCGGC,1.77
4,TAGCATAGGTCATGGGCCAGTATACCACGCGAAC,3.23
5,TCATACAGGTAAAAGGTGAAAGTCGGTGTGGTAA,1.83
6,TCAAGCAGGCCAGAGGGTCACTCAAGAGGTACGG,1.65
7,CTACCAAGGTGAACAAGGTCGTCGATTACTATTC,2.61
8,TCTGCTAGGTCAACGAGGGTCAGCTAATCTGCTA,4.96
9,TCTTGTGGATCAGCAGGTTAAGAAAGCTGGCCAA,0.354
10,CCTACTGGACCATTCAGAGGTCATTGATCATATG,4.92
11,ATCGAAAGATCGACGAGGTGAGTATACACCGTTT,-0.123
12,CCAGACAGGTGAGAAGGTAAGTCAGCCTCGATTA,0.0674
13,GTGACTGGGGCAAAGCAGGTTACCATAAGGTTGG,0.926
14,GCTAGCAGGCCATTTGGGTCACTGAATGACGGGC,0.537
15,TCATATAGGTAAATGCTAGGTAAAAGTCCGATCT,0.727
16,ACAGACAGGTGATGAAGGGAACTCAGGCTATCAT,-0.382
17,GCTAGTTGGTCAGTAAAAGGTCACACCCCGGTCG,4.6
18,ACTATTTGTTGACTTAGGGCAACCGATACGACGC,0.185
